Source: the supplement of paper PMC4840960
Structures can show the parent of a compound that is named as a salt. ± gives the standard deviation of the averaged measurements.

Tested on: E18 rat cortical neuron-glia co-culture
Test: fiber score / MBP score (myelination specific beyond OL differentiation) (ratio); higher = more myelination-specific MBP alignment
Details: 5 µM; treatment time: 8 days (DIV5-DIV13)
In short: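 Primary E18 rat cortical co-cultures (papain-dissociated, 20,000 cells/well on poly-d-lysine/laminin 96-well plates) received library compounds at 1 or 5 µM in myelination medium from DIV5 to DIV13. Cells were fixed in 4 % paraformaldehyde and immunostained for MBP and Olig2 with DAPI, and four 10X fields per well in duplicate wells were analysed. The read-out is fiber score (continuous MBP fiber length per Olig2+ nucleus) divided by MBP score (thresholded MBP area × intensity per Olig2+ nucleus).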

Row | Compound | fiber score / MBP score
1 | Nc1ccn([C@@H]2CS[C@H](CO)O2)c(=O)n1 [Lamivudine] | 0.619 ± 0.073
2 | COc1ccc2c3c1O[C@H]1C[C@@H](O)C=C[C@@]31CCN(C)C2 [Galantamine] | 0.673
3 | Cc1onc(-c2c(Cl)cccc2Cl)c1C(=O)N[C@@H]1C(=O)N2[C@@H]1SC(C)(C)[C@@H]2C(=O)O [Dicloxacillin] | 0.655
4 | CCOC(=O)c1ccc(OC(=O)CCCCCNC(=N)N)cc1 [Gabexate] | 0.799
5 | C[C@]12CCC(=O)C=C1CC[C@@H]1[C@@H]2C(=O)C[C@@]2(C)[C@H]1CC[C@]2(O)C(=O)CO [Cortisone] | 0.764
6 | CC(C)C[C@H](NC(=O)[C@@H](COC(C)(C)C)NC(=O)[C@H](Cc1ccc(O)cc1)NC(=O)[C@H](CO)NC(=O)[C@H](Cc1c[nH]c2ccccc12)NC(=O)[C@H](Cc1cnc[nH]1)NC(=O)[C@@H]1CCC(=O)N1)C(=O)N[C@@H](CCCNC(=N)N)C(=O)N1CCC[C@H]1C(=O)NNC(N)=O [Goserelin] | 0.867
7 | COc1cc(NC(C)CCCN)c2ncccc2c1 (stereo not given) [Primaquine] | 0.985
8 | CC1(C)S[C@@H]2[C@H](NC(=O)COc3ccccc3)C(=O)N2[C@H]1C(=O)O [Penicillin V] | 0.734
9 | COc1cc2nc(N3CCN(C(=O)C4COc5ccccc5O4)CC3)nc(N)c2cc1OC (stereo not given) [Doxazosin] | 0.531
10 | CCCN(CCC)S(=O)(=O)c1ccc(C(=O)O)cc1 [Probenecid] | 1.44
11 | CC1(C)S[C@@H]2[C@H](NC(=O)Cc3ccccc3)C(=O)N2[C@H]1C(=O)O [Penicillin G] | 1.19
12 | C[C@H](CCC(=O)O)[C@H]1CC[C@H]2[C@@H]3[C@H](O)C[C@@H]4C[C@H](O)CC[C@]4(C)[C@H]3CC[C@]12C [Chenodeoxycholic Acid] | 0.787
13 | CC(=O)OCC[N+](C)(C)C [Acetylcholine] | 0.34
14 | O=C1c2c(O)cc(O)cc2OC(c2ccc(O)c(O)c2)C1O (stereo not given) [Taxifolin] | 0.943
15 | NC(=O)OCC(COC(N)=O)c1ccccc1 [Felbamate] | 0.769
16 | N[C@@H](Cc1cc(I)c(Oc2ccc(O)c(I)c2)c(I)c1)C(=O)O [Triiodothyronine] | 1.21
17 | OC(CCN1CCCC1)(c1ccccc1)C1CCCCC1 (stereo not given) [Procyclidine] | 1.05
18 | CN1CCN2c3ncccc3Cc3ccccc3C2C1 (stereo not given) [Mirtazapine] | 1.07

Row | Compound | fiber score / MBP score
19 | O=C1CN(/N=C/c2ccc(-c3ccc([N+](=O)[O-])cc3)o2)C(=O)N1 [Dantrolene sodium salt dihydrate] | 0.372
20 | Nc1nc(F)nc2c1ncn2[C@@H]1O[C@H](CO)[C@@H](O)[C@@H]1O [Fludarabine] | 0.885
21 | COC(=O)C1=C(C)NC(C)=C(C(=O)OC2CCCN(Cc3ccccc3)C2)C1c1cccc([N+](=O)[O-])c1 (stereo not given) [Benidipine] | 0.892
22 | CC(C)NCC(O)c1cc(O)cc(O)c1 (stereo not given) [Metaproterenol] | 0.371
23 | Cc1cc2c(s1)Nc1ccccc1N=C2N1CCN(C)CC1 [Olanzapine] | 0.751
24 | CC(C)(C)NC[C@H](O)COc1nsnc1N1CCOCC1 [Timolol] | 1.02
25 | CCS(=O)(=O)CCn1c([N+](=O)[O-])cnc1C [Tinidazole] | 0.706
26 | CN(C)CCOC(c1ccc(Cl)cc1)c1ccccn1 (stereo not given) [Carbinoxamine] | 1.23
27 | CC(C)NCC(O)c1ccc(O)c(O)c1 (stereo not given) [Isoproterenol] | 0.931
28 | N[C@@H](C(=O)N[C@@H]1C(=O)N2C(C(=O)O)=C(Cl)CS[C@H]12)c1ccccc1 [Cefaclor] | 0.875
29 | COc1cc(C)c(Cc2cnc(N)nc2N)cc1OC [Ormetoprim] | 0.726
30 | CC(C)n1c(/C=C/C(O)CC(O)CC(=O)O)c(-c2ccc(F)cc2)c2ccccc21 (stereo not given) [Fluvastatin] | 0.319
31 | CCN(CC)CCOC(=O)C1(C2CCCCC2)CCCCC1 [Dicyclomine] | 0.288
32 | CN(C)CCCN1c2ccccc2Sc2ccc(Cl)cc21 [Chlorpromazine] | 1.17
33 | CSc1nc2cc(Cl)c(Oc3cccc(Cl)c3Cl)cc2[nH]1 [Triclabendazole] | 0.685
34 | COc1ccccc1N1CCN(CC(O)COc2cccc3ccccc23)CC1 (stereo not given) [Naftopidil] | 0.695
35 | CCOC(=O)CCC(=O)O[C@H]1[C@H](O[C@@H]2[C@@H](C)[C@H](O[C@H]3C[C@@](C)(OC)[C@@H](O)[C@H](C)O3)[C@@H](C)C(=O)O[C@H](CC)[C@@](C)(O)[C@H](O)[C@@H](C)C(=O)[C@H](C)C[C@@]2(C)O)O[C@H](C)C[C@@H]1N(C)C [Erythromycin Ethylsuccinate] | 0.642
